Reference: PubChem BioAssay AID1779 (Sanford-Burnham Center for Chemical Genomics, 2009)
Hit rate of the full screen: of about 290,000 compounds, about 160 (0.055%) were called active. No stated cut-off is given here; in the data, active means inhibition above about 50%; inactive means the rest. Only a selection was taken, and actives are over-represented in it overall.

The compounds below were run against Tyrosine-protein phosphatase non-receptor type 22 (Homo sapiens) (UniProt Q9Y2R2) (assay: inhibitors of LYP phosphatase, biochemical, fluorescence intensity, uHTS (AID 1779;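 further: plate controls were vehicle with enzyme for no effect and no enzyme for full effect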)). Details: recombinant LYP phosphatase, at 11.5 µM, stronger effect = higher value.
Sequence of Tyrosine-protein phosphatase non-receptor type 22 (Homo sapiens) (Q9Y2R2 whole entry, looked up): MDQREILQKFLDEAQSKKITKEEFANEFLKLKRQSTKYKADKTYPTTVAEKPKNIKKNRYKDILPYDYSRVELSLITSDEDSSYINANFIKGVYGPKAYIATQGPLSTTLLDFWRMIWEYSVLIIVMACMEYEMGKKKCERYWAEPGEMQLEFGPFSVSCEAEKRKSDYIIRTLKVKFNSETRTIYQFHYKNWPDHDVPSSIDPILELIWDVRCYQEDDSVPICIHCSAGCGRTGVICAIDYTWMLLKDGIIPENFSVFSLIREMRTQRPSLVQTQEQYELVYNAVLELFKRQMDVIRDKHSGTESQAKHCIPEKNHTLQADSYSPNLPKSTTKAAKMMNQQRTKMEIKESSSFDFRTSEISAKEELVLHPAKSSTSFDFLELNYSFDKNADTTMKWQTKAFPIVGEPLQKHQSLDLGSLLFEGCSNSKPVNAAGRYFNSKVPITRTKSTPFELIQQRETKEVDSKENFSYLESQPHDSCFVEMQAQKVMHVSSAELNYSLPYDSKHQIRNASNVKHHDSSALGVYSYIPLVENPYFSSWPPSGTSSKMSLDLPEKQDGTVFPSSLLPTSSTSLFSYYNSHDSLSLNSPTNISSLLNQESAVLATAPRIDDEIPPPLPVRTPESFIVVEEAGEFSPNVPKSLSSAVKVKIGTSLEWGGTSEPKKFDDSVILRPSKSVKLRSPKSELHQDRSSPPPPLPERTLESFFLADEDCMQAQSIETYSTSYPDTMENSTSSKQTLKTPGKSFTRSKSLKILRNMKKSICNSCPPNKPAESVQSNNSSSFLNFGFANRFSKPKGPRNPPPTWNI

Row | Compound | inhibition
1 | COc1ccc(NC(=S)N(CCN(C)C)C(C)c2ccncc2)cc1Cl (centres undefined) | -7.3% (inactive)
2 | N#Cc1c(/N=C\c2ccc(O)c([N+](=O)[O-])c2)sc2c1CCCC2 | 7.9% (inactive)
3 | O=C(Nc1ccccc1C(=O)NCc1ccccc1)c1ccccc1Br | -1.2% (inactive)
4 | CCCOC(=O)c1c(-c2ccc(C)cc2C)csc1NC(=O)C1C2CCC(O2)C1C(=O)O (centres undefined) | 66.6% (active)
5 | COc1ccc([N+](=O)[O-])cc1NC(=S)NC(NC(=O)C(c1ccccc1)c1ccccc1)C(Cl)(Cl)Cl (centres undefined) | 8% (inactive)
6 | O=C(CN1C(=O)CSc2ccccc21)Nc1ccccc1C(=O)N1CCOCC1 | -0.4% (inactive)
7 | NC(=O)C(c1cccc(Cl)c1)c1ncc(C(F)(F)F)cc1Cl (centres undefined) | -10.5% (inactive)
8 | O=C(NC1CCCCC1)C(c1ccccc1)N1CCc2ccccc21 (centres undefined) | 3% (inactive)
9 | C=CCn1c(C)cc(C(=O)CN2NS(=O)(=O)c3ccccc3C2=O)c1C | -3.8% (inactive)
10 | COC(=O)C(C(=O)NCC1CCCO1)C1CCCC1 (centres undefined) | -6.5% (inactive)
11 | O=C(NCc1ccccc1)c1cncc(Br)c1 | 67.8% (active)
12 | CC[C@H](C)[C@H](NC(N)=O)C(=O)OCC(=O)NCc1ccc(Cl)cc1 | -4.9% (inactive)
13 | COc1ccc(C(=O)n2ncc(C#N)c2N)cc1 | -0.2% (inactive)
14 | CC(=Nc1ccccc1)c1sc2ccccc2c1O | 2% (inactive)
15 | CCOC(=O)c1cc(-c2ccccc2)sc1NC(=S)Nc1cccc(C)n1 | 5.7% (inactive)
16 | O=C1C2C(C(=O)N1/N=C/c1cc([N+](=O)[O-])ccc1O)C1C=CC2C12CC2 (centres undefined) | 0.1% (inactive)
17 | Cc1ccc(CNC(=O)c2cncc(Br)c2)cc1 | -2.9% (inactive)
18 | CCc1nc2cc([N+](=O)[O-])c([N+](=O)[O-])cc2[nH]1 | 54.4% (active)
19 | Cc1nn(C)c(C(=O)N/N=C/c2cccnc2)c1Cl | -2.8% (inactive)
20 | Cc1c(C(=O)NNC(=S)NCc2ccc(Cl)cc2)oc2ccccc12 | -1.3% (inactive)
21 | O=C(CSc1ccc2c(c1)OCCO2)Nc1ccc(Cl)cn1 | -8.6% (inactive)
22 | O=C(NNc1c(Cl)cccc1Cl)c1cccs1 | -4.8% (inactive)
23 | COc1ccc(/C=C2\SC(N)=NC2=O)cc1Br | -4.5% (inactive)
24 | COCCn1c(=N)c(S(=O)(=O)c2ccc(F)cc2)cc2c(=O)n3ccccc3nc21 | -34.1% (inactive)

Row | Compound | inhibition
25 | O=C(O)CCCN1C(=O)/C(=C\c2ccc(-c3nc4ccccc4s3)o2)SC1=S | 6.8% (inactive)
26 | COc1ccc(C(C(=O)NC2CCCC2)N2CCc3ccccc32)cc1 (centres undefined) | 88.2% (active)
27 | COc1ccc(S(=O)(=O)Nc2nccs2)cc1OC | -10.2% (inactive)
28 | COc1ccc(-c2nnn(CC(=O)N(CCCO)C(C(=O)NC3CCCC3)c3ccncc3)n2)cc1 (centres undefined) | -4.7% (inactive)
29 | O=C(CCN1C(=O)C2CC=C(Cl)CC2C1=O)NCc1ccco1 (centres undefined) | 55.2% (active)
30 | CCOc1ccc(N(CC(=O)NC(C)C)C(=O)CCC(=O)Nc2ccccn2)cc1 | 2.9% (inactive)
31 | Cc1cc([N+](=O)[O-])ccc1N1C(=O)c2ccc(C(=O)Nc3ccccc3C(=O)O)cc2C1=O | -5.4% (inactive)
32 | C[C@H](NC(=O)Nc1cccc(C(F)(F)F)c1)C(=O)O | -5.3% (inactive)
33 | Cc1[nH]c2ccccc2c1N=Nc1c(C)n(C)n(-c2ccccc2)c1=O | 94.5% (active)
34 | C(=N\Nc1nc(-c2ccccc2)cs1)/c1cccnc1 | 4.2% (inactive)
35 | CCN(CCCNC(=O)COc1cc(=O)n(CC)c2ccccc12)Cc1ccccc1 | 6.1% (inactive)
36 | COc1ccccc1OCC(=O)OCC(=O)Nc1ncc(Cl)cc1Cl | -9.7% (inactive)
37 | CCCc1cc(-c2n[nH]c(=S)n2CC)cs1 | -1.3% (inactive)
38 | CC(=O)c1cccc(NC(=O)NC(C)c2ccc3c(c2)OCO3)c1 (centres undefined) | -12.5% (inactive)
39 | CC(=O)c1ccc(-n2c(CCC(=O)O)ccc2-c2ccc(C)cc2)cc1 | -5.2% (inactive)
40 | COc1cc2c(C(=O)Nc3ccccc3F)cn(C)c(=O)c2cc1OC | -10.5% (inactive)
41 | COCCn1c(=O)c2cc3c(=O)n(CCOC)c(=O)c3cc2c1=O | -8.5% (inactive)
42 | COc1ccc(COC(=O)Nc2cn(C)nc2C(F)(F)F)cc1 | 1.1% (inactive)
43 | CNc1nc(N)nc(-c2cc(Cl)ccc2OC)n1 | -4% (inactive)
44 | CC(c1ccccc1)n1c(N2CCN(C)CC2)nc2c1c(=O)[nH]c(=O)n2C (centres undefined) | -0.2% (inactive)
45 | O=C(O)C1CCC(N2C(=O)C3CCCCC3C2=O)CC1 (centres undefined) | -12.2% (inactive)
46 | COc1ccc(N2CCN(C(=O)c3ccc(S(=O)(=O)N4CCCC4)cc3)CC2)cc1 | -0.4% (inactive)
47 | N/C(=N\N=C\c1ccc2c(c1)OCO2)SC1CC(=O)N(c2ccc(C(=O)O)cc2)C1=O (centres undefined) | 70% (active)
48 | Cn1c(=O)c2ncn(CC(=O)N/N=C/c3ccco3)c2n(C)c1=O | -9.9% (inactive)

Row | Compound | inhibition
49 | Cc1cccc(NC(=O)Nc2cccc(C)n2)n1 | -5.9% (inactive)
50 | O=C1C2C(C(=O)N1/N=C/c1cccc([N+](=O)[O-])c1)C1C=CC2C12CC2 (centres undefined) | 51.6% (active)
51 | N#Cc1c(N2CCCC2)nc(N)c2c(N)nc(N3CCCC3)cc12 | 65.7% (active)
52 | O=C(CCN1C(=O)c2ccccc2S1(=O)=O)Nc1ccccc1O | -0.2% (inactive)
53 | O=C(Nc1nccs1)c1ccc(S(=O)(=O)NCc2cccs2)cc1 | 84.4% (active)
54 | CCN(CC)S(=O)(=O)c1ccc(N2CCOCC2)c(NC(=O)Cc2cccc3ccccc23)c1 | -0.8% (inactive)
55 | CCOc1ccccc1/C=N/OCC(=O)NCc1ccc(F)cc1 | -5.5% (inactive)
56 | COc1ccccc1N1CCN(C(=O)C2CCN(C(=O)c3cccc(Cl)c3)CC2)CC1 | -6.5% (inactive)
57 | Cn1c(SCC(=O)N2CCN(c3ccccc3)CC2)nnc1-c1cc2ccccc2o1 | 79.7% (active)
58 | NN1C(=O)/C(=C2/Sc3ccccc3N2CCCS(=O)(=O)O)SC1=S | -6.6% (inactive)
59 | Cc1c(N=Cc2cc(Br)cc(Br)c2O)cccc1C(=O)O | -7.4% (inactive)
60 | CO/C([O-])=N/c1c[n+](-c2ccc(Cl)cc2)no1 | -3.1% (inactive)
61 | Cc1cc([N+](=O)[O-])ccc1NC(=O)CCC(=O)N1CCCCC1 | -5.2% (inactive)
62 | Cc1cccc(N2CCN(C(=O)Cn3c(=O)[nH]c4ccsc4c3=O)CC2C)c1 (centres undefined) | -8.5% (inactive)
63 | CCOc1ccc(Nc2nc(N)c([N+](=O)[O-])c(N3CCN(CC)CC3)n2)cc1 | -3.7% (inactive)
64 | CC(=O)Nc1cccc(NC(=O)c2c(-c3ccccc3Cl)noc2C)c1 | -3.7% (inactive)
65 | O=C(O)CCCNc1cc(N2CCC3(CC2)OCCO3)c2noc3c2c1C(=O)c1ccccc1-3 | 75.6% (active)
66 | Cc1ccc(C)n1-c1ccc(-c2ccn[nH]2)cc1 | 50% (active)
67 | COC(=O)CSCC(=O)Nc1nnc(-c2cccc(C)c2)s1 | 5% (inactive)
68 | O=C(NCCc1ccccn1)C1CCN(S(=O)(=O)c2ccc(Cl)cc2)CC1 | -6.8% (inactive)
69 | COc1cc(/C=C(\C#N)C(=O)Nc2cccc(C(=O)O)c2)ccc1OCc1ccc(Cl)cc1 | 15% (inactive)
70 | CC(=O)Nc1ccc(S(=O)(=O)N2CCC(NC(=O)C(Cc3ccc(C)cc3)NC(C)=O)CC2)cc1 (centres undefined) | -16% (inactive)
71 | Cc1cccc(NC(=O)CN2C(=O)/C(=C3\SC(=S)N(CC4CCCO4)C3=O)c3ccccc32)c1 (centres undefined) | -7.3% (inactive)
72 | C/C(=N\NC(=O)c1c(-c2ccccc2Cl)noc1C)c1cccc(NC(=O)C(C)C)c1 | 77.1% (active)

Row | Compound | inhibition
73 | Cc1ccc(S(=O)(=O)NC(=O)Nc2nnc(C3CC3)s2)cc1 | -9.1% (inactive)
74 | Cc1cccc(NC(=O)c2cc(-c3ccc(C)s3)nc3ccccc23)n1 | 6.1% (inactive)
75 | O=C(Cc1ccc([N+](=O)[O-])cc1)N1CCN(c2ccc([N+](=O)[O-])cc2)CC1 | -5.9% (inactive)
76 | CCOC(=O)N1CCN(c2cc(NCCC(=O)O)c3c4c(onc24)-c2ccccc2C3=O)CC1 | 3.3% (inactive)
77 | CC(=O)/C=C(\C)NCCNc1c(F)c(F)c(CO)c(F)c1F | -3.3% (inactive)
78 | CCOc1ccccc1-c1cc(C(=O)N/N=C/c2ccc(O)c(OC)c2)c2ccccc2n1 | 64.5% (active)
79 | CCc1nnc(NS(=O)(=O)c2ccc(NC(=O)c3cccc4ccccc34)cc2)s1 | 1.6% (inactive)
80 | CCOC(=O)N1CCN(C(=O)C(CC)n2nc(C)c3sc4ccccc4c3c2=O)CC1 (centres undefined) | 4.4% (inactive)
81 | O=C(O)c1ccc(-n2cccc2/C=C2/NC(=O)N(c3cccc(Cl)c3)C2=O)cc1 | 6.2% (inactive)
82 | O=C(c1cccs1)c1no[n+]([O-])c1C(=O)c1cccs1 | 55.5% (active)
83 | c1cc(OCCCN2CCCCC2)ccc1CN1CCCCC1 | -8% (inactive)
84 | COc1cccc(C(=O)Nc2cccc(-c3ccc4nncn4n3)c2)c1OC | -0.4% (inactive)
85 | COc1cc(/C=C2\SC(=O)N(c3cccc(Cl)c3)C2=O)cc([N+](=O)[O-])c1O | 92.2% (active)
86 | CC(=O)Nc1ccc(NC(=O)c2c(-c3ccccc3Cl)noc2C)c(C)c1 | -11.5% (inactive)
87 | CC(C)CC1=NN(C(=O)c2ccco2)C(O)(C(F)(F)F)C1 (centres undefined) | -6.1% (inactive)
88 | COc1ccc2[nH]c(=O)c(CN(c3ccccc3OC)S(=O)(=O)c3ccccc3)cc2c1 | -5.9% (inactive)
89 | CCOC(=O)NC(=O)C(=CNc1ccc(C)cc1)C(=O)NC(=O)OCC | 57.4% (active)
90 | Cc1c(C)n(C(=O)CN2CCN(c3ccccn3)CC2)c2ccccc12 | 5.2% (inactive)
91 | COc1ccc(C2CC(c3ccc(Br)cc3)=NN2C(=O)CCC(=O)O)cc1OC (centres undefined) | -7.6% (inactive)
92 | Cc1ccc2c(C)c(C(=O)NCC(C)(C)N3CCOCC3)oc2c1C | -8.2% (inactive)
93 | O=C(COc1ccc(S(=O)(=O)N2CCOCC2)cc1Cl)NCC1CCCO1 (centres undefined) | -12% (inactive)
94 | CCCN1C(=O)C2(C(C(=O)c3ccc(C)o3)=C(O)C(=O)N2CCCOC)c2ccccc21 (centres undefined) | 3.3% (inactive)
